Experimental data reported in the supplement of paper PMC6555819.

Legend:
Experiment in all cases: PBM binding z-score (relative to random genomic background probes); higher = stronger binding; sequences stand for … in GC…GCGATTGACAGCGTAGAATGAAGG
[1] = test system: PPARg:RXRa DBDmut IVT, anti-RXR (DBD mutation: RXRa K156A/R161A, NR concentration 270 nM, RXRa partner concentration 90 nM)
Summary of the method: (§1)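 Binding buffer was PBS pH 7.4 with 2% milk, 0.02% Triton X-100, 1 mM DTT, 0.2 mg/mL BSA and 0.4 mg/ml salmon testes DNA. In it, ligand-free nuclear receptor dimers were incubated 1 h on custom Agilent 4×180K protein-binding microarrays carrying double-stranded probes. Antibodies against each partner (one per run) detected binding, and z-scores were calculated against random background probes after regression normalization of scanned fluorescence.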

[2] = test system: PPARg:RXRa IVT, anti-PPARg (NR concentration 270 nM, RXRa partner concentration 90 nM)
Summary of the method: as §1

[3] = test system: PPARg DBDmut:RXRa IVT, anti-PPARg (DBD mutation: PPARg1 K132A/R137A, NR concentration 270 nM, RXRa partner concentration 90 nM)
Summary of the method: as §1

[4] = test system: PPARg DBDmut IVT, anti-PPARg (DBD mutation: PPARg1 K132A/R137A, NR concentration 270 nM)
Summary of the method: as §1

[5] = test system: PPARg homodimer (NR concentration 180 nM)
Summary of the method: as §1

[6] = test system: PXR:RXRa (NR concentration 270 nM, RXRa partner concentration 90 nM)
Summary of the method: as §1

[7] = test system: PXR homodimer (NR concentration 270 nM)
Summary of the method: as §1

[8] = test system: RARa:RXR (NR concentration 270 nM, RXRa partner concentration 90 nM)
Summary of the method: as §1

[9] = test system: RARa homodimer (NR concentration 270 nM)
Summary of the method: as §1

[10] = test system: RARb:RXRa (NR concentration 270 nM, RXRa partner concentration 90 nM)
Summary of the method: as §1

[11] = test system: RARb homodimer (NR concentration 270 nM)
Summary of the method: as §1

[12] = test system: RARg:RXRa (NR concentration 270 nM, RXRa partner concentration 90 nM)
Summary of the method: as §1

[13] = test system: RARg homodimer (NR concentration 270 nM)
Summary of the method: as §1

[14] = test system: RXRa DBDmut IVT, anti-RXR (DBD mutation: RXRa K156A/R161A, NR concentration 90 nM)
Summary of the method: as §1

[15] = test system: RXRa homodimer (NR concentration 180 nM)
Summary of the method: as §1

[16] = test system: THRa:RXRa (NR concentration 90 nM, RXRa partner concentration 90 nM)
Summary of the method: as §1

[17] = test system: THRa homodimer (NR concentration 90 nM)
Summary of the method: as §1

[18] = test system: VDR homodimer (NR concentration 270 nM)
Summary of the method: as §1

Sequence	PBM binding z-score [1]	PBM binding z-score [2]	PBM binding z-score [3]	PBM binding z-score [4]	PBM binding z-score [5]	PBM binding z-score [6]	PBM binding z-score [7]	PBM binding z-score [8]	PBM binding z-score [9]	PBM binding z-score [10]	PBM binding z-score [11]	PBM binding z-score [12]	PBM binding z-score [13]	PBM binding z-score [14]	PBM binding z-score [15]	PBM binding z-score [16]	PBM binding z-score [17]	PBM binding z-score [18]
ATATGTAGGTTAGCTTGGGTCATTCAGACTAGGC	6.6	5.97	1.34	1.95	1.5	2.77	0.807	2.26	0.877	1.89	2.7	2.07	1.67	0.678	1.89	4.29	1.36	1.36
TCTTGTAGATCAGCGGGTTAAGAAAGCTGGCCAA	1.84	0.55	-0.631	0.232	0.0922	0.359	-0.369	0.653	-0.539	0.032	0.0505	-0.0561	-0.559	0.982	0.349	0.0519	-0.241	-0.169
CCTATTAGTTGACCATAAGGACAACCGAAGCTCG	0.245	0.48	1.08	1.03	2.6	0.623	1.23	1.27	2.5	1.22	1.71	1.36	1.28	0.69	0.852	3.42	3.91	1.1
CCTAGCAGGCCGGGGTCACTCAAGCATTTCGCTT	0.19	1.7	-1.3	-0.709	1.87	5.35	0.474	5.98	0.348	3.53	3.68	4.98	3.6	1.99	6.81	3.89	2.05	3.75
TCAGACAGCTGAAGGTAACTCAGGTACGCAGTCG	1.6	-0.656	-0.951	-0.614	-1.05	0.139	-0.874	0.392	-0.741	-0.0591	-0.661	-0.115	-0.24	0.764	0.413	1.05	-0.685	-0.186
ATCGAAAGGTCGTGAGGCGAGTATACAGAAAGGC	0.466	1.91	1.82	1	1.5	2.96	0.0504	3.69	0.41	4.1	2.55	4.39	3.91	1.28	5.34	2.49	-0.00887	0.582
GTTACAGGGTCAGCTAGAGGCCAGAGTATGGAAA	1.9	2.79	0.0715	-0.0967	2.41	3.39	0.141	3.88	0.709	4.27	3.54	6.82	5.21	1.4	4.47	3.11	0.599	1.01
CCTAGTTGGTCAAGGACACACACGCTATAGGTAC	1.07	1.39	0.248	-0.0353	0.735	0.0768	0.977	1.06	1.89	1.51	1.47	1.19	1.81	0.547	0.578	2.95	2.82	1.33
CCTATCAGTTGACCATAAGGGCAACCGAAGCTCG	-0.0435	0.067	-0.241	0.0861	1.5	0.754	0.186	1.14	0.698	1.6	1.93	1.48	1.03	0.139	0.916	1.98	1.26	0.554
CGTCCAAGGTCAATGCTAGGGCAGTGAAAGCATT	2.64	3.52	0.232	-0.81	2.06	3.68	0.492	4.3	-0.245	5.2	4.25	6.47	6.26	3.44	4.5	3.96	1.89	1.93
CGTCCAAGGTCATAGGAGCTCAGTGAAGACAGAT	2.78	3.29	1.43	-0.573	2.6	4.27	1.07	4.66	0.0934	5.1	3.58	5.66	5.78	3.96	5.68	4.03	2.37	2.47
GCGACTGGGGCATCCGCAGGTTACCATAACTTAA	3.8	3.27	-1.11	-0.898	-0.268	0.263	-0.637	0.49	-1	0.89	0.945	1.31	0.446	0.00577	0.41	1.21	-0.198	-0.454
TATGCTAGGTCAACGATGGTCAGCTAATCTGCTA	2.97	3.84	1.31	1.14	1.14	1.77	-0.438	2.6	-0.282	3.96	3.36	4.02	4.8	0.79	2.62	3.24	0.639	-0.267
CCGACTGGGGCATAAGGTTACTATAAGCCAGCCC	2.65	3.13	-0.815	-1.53	0.494	0.29	-0.23	0.911	-0.358	1.45	1.38	1.37	0.813	-0.277	1.04	1.59	0.819	0.0174
GGAACGAGGGCAAGTTGACAGCAGAGTTTGATGG	4.05	3	-0.195	-0.654	0.481	0.693	0.641	0.4	-0.316	2.51	1.76	1.71	2.41	2.46	1.16	1.17	-0.0541	1.42
